Test results taken from ChEMBL document CHEMBL2218924, “A broad activity screen in support of a chemogenomic map for kinase signalling research and drug discovery” (Biochem J, 2013).

Legend:
[1] = target: T1, Serine/threonine-protein kinase TAO3 (Homo sapiens) (UniProt Q9H2K8); conditions: at 10 µM
T1 sequence (whole entry): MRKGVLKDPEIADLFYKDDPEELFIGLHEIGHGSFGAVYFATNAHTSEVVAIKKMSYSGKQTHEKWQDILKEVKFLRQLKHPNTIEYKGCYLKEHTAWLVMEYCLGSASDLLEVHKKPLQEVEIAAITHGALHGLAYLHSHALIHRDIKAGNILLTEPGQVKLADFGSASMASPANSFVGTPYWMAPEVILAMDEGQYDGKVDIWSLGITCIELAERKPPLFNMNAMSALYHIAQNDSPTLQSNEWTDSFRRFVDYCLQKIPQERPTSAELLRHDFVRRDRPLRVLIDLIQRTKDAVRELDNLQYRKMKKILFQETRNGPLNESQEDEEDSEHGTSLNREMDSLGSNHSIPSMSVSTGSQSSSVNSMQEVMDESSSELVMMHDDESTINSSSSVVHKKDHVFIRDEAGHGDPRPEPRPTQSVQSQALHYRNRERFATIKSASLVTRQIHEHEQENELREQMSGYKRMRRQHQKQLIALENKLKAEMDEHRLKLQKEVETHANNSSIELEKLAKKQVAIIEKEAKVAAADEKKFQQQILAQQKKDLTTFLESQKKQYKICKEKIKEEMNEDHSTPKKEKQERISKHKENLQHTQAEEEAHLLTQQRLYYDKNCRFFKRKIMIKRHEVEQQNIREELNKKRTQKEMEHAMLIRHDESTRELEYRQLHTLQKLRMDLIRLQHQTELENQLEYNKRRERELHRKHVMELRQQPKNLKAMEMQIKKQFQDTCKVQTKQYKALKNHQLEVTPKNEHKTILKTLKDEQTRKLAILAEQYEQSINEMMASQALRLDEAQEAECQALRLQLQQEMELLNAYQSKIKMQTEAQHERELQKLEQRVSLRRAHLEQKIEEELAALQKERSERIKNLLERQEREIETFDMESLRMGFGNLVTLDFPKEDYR

[2] = target: T2, Serine/threonine-protein kinase TBK1 (Homo sapiens) (UniProt Q9UHD2); conditions: at 1 µM
T2 sequence (whole entry): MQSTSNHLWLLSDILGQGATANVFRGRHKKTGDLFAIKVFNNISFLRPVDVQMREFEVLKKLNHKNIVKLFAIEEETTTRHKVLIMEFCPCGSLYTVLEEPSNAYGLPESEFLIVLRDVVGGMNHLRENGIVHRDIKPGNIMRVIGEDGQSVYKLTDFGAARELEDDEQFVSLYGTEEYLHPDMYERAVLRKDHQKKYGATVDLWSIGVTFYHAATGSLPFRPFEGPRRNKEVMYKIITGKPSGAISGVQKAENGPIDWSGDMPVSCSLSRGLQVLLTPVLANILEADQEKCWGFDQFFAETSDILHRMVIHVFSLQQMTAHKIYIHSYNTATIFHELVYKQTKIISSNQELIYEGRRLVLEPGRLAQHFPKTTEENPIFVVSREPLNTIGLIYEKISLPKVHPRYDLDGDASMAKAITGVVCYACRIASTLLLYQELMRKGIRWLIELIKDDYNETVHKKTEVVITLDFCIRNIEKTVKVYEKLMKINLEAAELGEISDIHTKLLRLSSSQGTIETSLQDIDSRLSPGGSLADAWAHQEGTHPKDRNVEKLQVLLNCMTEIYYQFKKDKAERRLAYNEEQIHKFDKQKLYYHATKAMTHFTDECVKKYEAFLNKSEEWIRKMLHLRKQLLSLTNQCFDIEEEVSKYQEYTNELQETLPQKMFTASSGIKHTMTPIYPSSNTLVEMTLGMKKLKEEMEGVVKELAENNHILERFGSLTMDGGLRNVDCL

[3] = target: T2, Serine/threonine-protein kinase TBK1 (Homo sapiens); conditions: at 10 µM
[4] = target: T3, TGF-beta receptor type-1 (Homo sapiens) (UniProt P36897); conditions: at 1 µM
T3 sequence (whole entry): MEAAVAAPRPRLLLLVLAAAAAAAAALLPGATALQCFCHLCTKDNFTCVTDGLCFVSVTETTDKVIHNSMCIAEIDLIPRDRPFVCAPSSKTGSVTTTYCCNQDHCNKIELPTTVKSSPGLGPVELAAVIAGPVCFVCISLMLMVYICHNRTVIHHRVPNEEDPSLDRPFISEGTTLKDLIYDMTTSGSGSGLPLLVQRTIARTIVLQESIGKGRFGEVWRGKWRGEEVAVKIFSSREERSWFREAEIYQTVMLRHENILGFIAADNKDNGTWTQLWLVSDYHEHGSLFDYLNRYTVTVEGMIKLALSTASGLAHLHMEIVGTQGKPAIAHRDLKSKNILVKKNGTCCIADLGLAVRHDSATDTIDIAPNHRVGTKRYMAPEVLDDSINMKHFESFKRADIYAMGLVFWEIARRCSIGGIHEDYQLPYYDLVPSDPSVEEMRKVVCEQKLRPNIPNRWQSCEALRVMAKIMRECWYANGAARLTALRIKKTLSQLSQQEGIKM

[5] = target: T3, TGF-beta receptor type-1 (Homo sapiens); conditions: at 10 µM
[6] = target: Insulin-like growth factor 1 receptor (Homo sapiens) (UniProt P08069); conditions: at 1 µM
[7] = target: T4, Inhibitor of nuclear factor kappa-B kinase subunit beta (Homo sapiens) (UniProt O14920); conditions: at 1 µM
T4 sequence (whole entry): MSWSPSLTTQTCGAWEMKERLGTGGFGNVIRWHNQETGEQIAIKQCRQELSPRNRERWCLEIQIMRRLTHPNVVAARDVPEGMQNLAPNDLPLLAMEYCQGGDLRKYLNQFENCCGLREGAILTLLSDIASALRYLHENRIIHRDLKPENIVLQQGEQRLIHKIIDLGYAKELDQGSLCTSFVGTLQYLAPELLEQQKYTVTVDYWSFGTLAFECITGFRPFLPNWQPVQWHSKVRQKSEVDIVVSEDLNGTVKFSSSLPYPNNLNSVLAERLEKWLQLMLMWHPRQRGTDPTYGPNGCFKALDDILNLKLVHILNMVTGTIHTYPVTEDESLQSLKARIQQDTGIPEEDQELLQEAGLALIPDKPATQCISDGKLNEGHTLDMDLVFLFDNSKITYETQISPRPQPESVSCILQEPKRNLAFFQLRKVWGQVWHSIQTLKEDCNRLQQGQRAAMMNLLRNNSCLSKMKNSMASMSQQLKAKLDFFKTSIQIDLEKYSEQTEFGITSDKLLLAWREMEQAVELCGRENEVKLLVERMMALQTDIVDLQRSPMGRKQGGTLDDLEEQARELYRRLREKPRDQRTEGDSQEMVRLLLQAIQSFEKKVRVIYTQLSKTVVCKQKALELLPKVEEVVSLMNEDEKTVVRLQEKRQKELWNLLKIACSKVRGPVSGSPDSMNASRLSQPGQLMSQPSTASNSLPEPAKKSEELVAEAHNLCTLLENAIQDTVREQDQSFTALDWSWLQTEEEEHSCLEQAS

[8] = target: T4, Inhibitor of nuclear factor kappa-B kinase subunit beta (Homo sapiens); conditions: at 10 µM
[9] = target: Insulin receptor (Homo sapiens) (UniProt P06213); conditions: at 1 µM
Sequence of Insulin receptor (Homo sapiens) (P06213 28-758 limits assumed): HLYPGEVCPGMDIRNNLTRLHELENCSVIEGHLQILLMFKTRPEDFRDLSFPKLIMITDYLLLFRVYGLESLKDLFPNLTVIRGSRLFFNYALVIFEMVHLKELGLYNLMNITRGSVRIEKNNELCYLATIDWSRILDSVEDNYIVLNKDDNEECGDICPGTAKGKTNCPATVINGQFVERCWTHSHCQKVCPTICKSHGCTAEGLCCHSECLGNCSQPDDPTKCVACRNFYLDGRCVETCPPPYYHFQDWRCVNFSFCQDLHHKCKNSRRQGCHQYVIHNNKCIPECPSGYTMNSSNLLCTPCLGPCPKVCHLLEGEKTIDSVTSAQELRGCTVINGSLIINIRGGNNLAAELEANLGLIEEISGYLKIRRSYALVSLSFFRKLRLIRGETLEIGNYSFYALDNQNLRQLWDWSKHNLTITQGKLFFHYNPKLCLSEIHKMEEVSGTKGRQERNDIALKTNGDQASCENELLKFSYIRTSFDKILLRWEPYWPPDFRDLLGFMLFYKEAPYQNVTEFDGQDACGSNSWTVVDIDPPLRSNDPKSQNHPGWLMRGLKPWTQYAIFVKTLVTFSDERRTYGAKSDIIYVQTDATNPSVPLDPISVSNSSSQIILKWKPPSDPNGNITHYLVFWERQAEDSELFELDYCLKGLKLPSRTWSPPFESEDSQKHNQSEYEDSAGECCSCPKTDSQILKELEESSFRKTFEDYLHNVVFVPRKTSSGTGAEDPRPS
Sequence of Insulin receptor (Homo sapiens) (P06213 763-1382 limits assumed): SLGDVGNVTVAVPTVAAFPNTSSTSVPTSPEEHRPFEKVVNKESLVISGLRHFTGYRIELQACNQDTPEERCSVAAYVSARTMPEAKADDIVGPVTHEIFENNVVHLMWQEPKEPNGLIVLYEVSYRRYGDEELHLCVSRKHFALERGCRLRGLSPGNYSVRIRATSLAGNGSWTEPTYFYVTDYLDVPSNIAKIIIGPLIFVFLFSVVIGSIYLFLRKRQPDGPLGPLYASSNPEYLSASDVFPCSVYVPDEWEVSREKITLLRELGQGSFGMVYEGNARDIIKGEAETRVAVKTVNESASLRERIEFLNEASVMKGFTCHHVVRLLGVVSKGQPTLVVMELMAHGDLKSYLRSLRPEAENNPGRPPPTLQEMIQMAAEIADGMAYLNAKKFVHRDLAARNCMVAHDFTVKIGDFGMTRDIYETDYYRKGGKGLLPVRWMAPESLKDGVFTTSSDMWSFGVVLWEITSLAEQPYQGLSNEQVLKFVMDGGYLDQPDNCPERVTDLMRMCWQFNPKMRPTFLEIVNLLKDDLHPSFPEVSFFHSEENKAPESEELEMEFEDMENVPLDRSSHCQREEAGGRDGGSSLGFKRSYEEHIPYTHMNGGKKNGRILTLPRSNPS

Sequence of Insulin-like growth factor 1 receptor (Homo sapiens) (P08069 31-736 limits assumed): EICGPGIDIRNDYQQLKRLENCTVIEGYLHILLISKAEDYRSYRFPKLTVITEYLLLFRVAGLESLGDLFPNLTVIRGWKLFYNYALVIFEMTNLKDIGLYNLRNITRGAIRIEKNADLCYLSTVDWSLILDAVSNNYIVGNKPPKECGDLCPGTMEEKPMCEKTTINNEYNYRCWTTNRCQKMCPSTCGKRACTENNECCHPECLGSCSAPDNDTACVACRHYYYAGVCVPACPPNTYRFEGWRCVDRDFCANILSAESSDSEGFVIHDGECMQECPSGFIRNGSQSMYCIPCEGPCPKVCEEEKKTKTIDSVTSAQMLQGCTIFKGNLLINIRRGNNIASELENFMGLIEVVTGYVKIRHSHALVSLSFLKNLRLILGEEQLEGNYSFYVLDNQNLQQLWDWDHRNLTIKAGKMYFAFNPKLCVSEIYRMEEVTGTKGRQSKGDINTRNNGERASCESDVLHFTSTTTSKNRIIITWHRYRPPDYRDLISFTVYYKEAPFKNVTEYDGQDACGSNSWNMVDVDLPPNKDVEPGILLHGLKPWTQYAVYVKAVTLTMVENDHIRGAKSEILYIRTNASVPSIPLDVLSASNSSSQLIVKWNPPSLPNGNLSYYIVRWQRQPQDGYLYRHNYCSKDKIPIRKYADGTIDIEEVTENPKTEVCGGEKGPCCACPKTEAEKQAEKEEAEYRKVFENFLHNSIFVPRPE
Sequence of Insulin-like growth factor 1 receptor (Homo sapiens) (P08069 741-1367 limits assumed): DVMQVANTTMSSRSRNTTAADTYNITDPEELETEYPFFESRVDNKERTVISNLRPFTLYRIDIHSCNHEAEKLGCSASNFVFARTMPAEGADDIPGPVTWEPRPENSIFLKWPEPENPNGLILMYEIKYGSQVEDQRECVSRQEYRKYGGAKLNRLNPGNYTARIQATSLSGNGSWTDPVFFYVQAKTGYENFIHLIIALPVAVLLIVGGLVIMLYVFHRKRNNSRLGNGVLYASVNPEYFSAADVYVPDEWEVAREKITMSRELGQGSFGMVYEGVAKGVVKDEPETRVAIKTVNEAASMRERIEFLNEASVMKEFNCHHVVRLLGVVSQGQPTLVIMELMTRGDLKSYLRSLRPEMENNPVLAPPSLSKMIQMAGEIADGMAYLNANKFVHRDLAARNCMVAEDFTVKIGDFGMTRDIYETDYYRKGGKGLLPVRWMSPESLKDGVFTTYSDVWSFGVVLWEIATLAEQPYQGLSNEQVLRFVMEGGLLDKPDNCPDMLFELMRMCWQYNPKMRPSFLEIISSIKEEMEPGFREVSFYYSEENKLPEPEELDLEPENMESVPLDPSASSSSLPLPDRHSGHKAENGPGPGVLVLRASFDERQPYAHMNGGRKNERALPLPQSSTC

For CN(C)S(=O)(=O)c1ccc2c(c1)/C(=C/c1cc3c([nH]1)CCCC3)C(=O)N2, the residual activity [1] was 73%, the residual activity [2] was 74% and the residual activity [3] was 60%. For the same compound, the residual activity [4] was 88%, the residual activity [5] was 91% and the residual activity [6] was 93%. It also gave a residual activity [7] of 100%, a residual activity [8] of 63% and a residual activity [9] of 93%.
